# According to the supplement of paper PMC6555819:
# Key:
# Test in all cases: PBM binding z-score (relative to random genomic background probes); higher = stronger binding; sequences stand for … in GC…GCGATTGACAGCGTAGAATGAAGG
# [1] = test system: FXR:RXRa (NR concentration 270 nM, RXRa partner concentration 90 nM)
# Outline: (§1)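 For binding z-scores, the reference was random background probes on custom Agilent 4×180K protein-binding microarrays. These arrays were incubated 1 h with ligand-free nuclear receptor dimers in PBS pH 7.4, 2% milk, 0.02% Triton X-100, 1 mM DTT, 0.2 mg/mL BSA and 0.4 mg/ml salmon testes DNA. Fluorescence was scanned after antibody detection of each partner (one per run) and regression-normalized.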
# [2] = test system: LXRa:RXRa (NR concentration 270 nM, RXRa partner concentration 90 nM)
# Outline: as §1
# [3] = test system: LXRa homodimer (NR concentration 270 nM)
# Outline: as §1
# [4] = test system: LXRb:RXRa (NR concentration 270 nM, RXRa partner concentration 90 nM)
# Outline: as §1
# [5] = test system: LXRb homodimer (NR concentration 270 nM)
# Outline: as §1
# [6] = test system: PPARa:RXRa (NR concentration 270 nM, RXRa partner concentration 90 nM)
# Outline: as §1
# [7] = test system: PPARg:RXRa (NR concentration 180 nM, RXRa partner concentration 90 nM)
# Outline: as §1
# [8] = test system: PPARg:RXRa 270nM:90nM, anti-RXR (NR concentration 270 nM, RXRa partner concentration 90 nM)
# Outline: as §1
# [9] = test system: PPARg:RXRa 30nM:10nM, anti-RXR (NR concentration 30 nM, RXRa partner concentration 10 nM)
# Outline: as §1
# [10] = test system: PPARg:RXRa 90nM:30nM, anti-RXR (NR concentration 90 nM, RXRa partner concentration 30 nM)
# Outline: as §1
# [11] = test system: PPARg:RXRa DBDmut IVT, anti-RXR (DBD mutation: RXRa K156A/R161A, NR concentration 270 nM, RXRa partner concentration 90 nM)
# Outline: as §1
# [12] = test system: PPARg:RXRa IVT, anti-PPARg (NR concentration 270 nM, RXRa partner concentration 90 nM)
# Outline: as §1
# [13] = test system: PPARg DBDmut:RXRa IVT, anti-PPARg (DBD mutation: PPARg1 K132A/R137A, NR concentration 270 nM, RXRa partner concentration 90 nM)
# Outline: as §1
# [14] = test system: PPARg DBDmut IVT, anti-PPARg (DBD mutation: PPARg1 K132A/R137A, NR concentration 270 nM)
# Outline: as §1
# [15] = test system: PPARg homodimer (NR concentration 180 nM)
# Outline: as §1
# [16] = test system: PXR:RXRa (NR concentration 270 nM, RXRa partner concentration 90 nM)
# Outline: as §1
# [17] = test system: PXR homodimer (NR concentration 270 nM)
# Outline: as §1
# [18] = test system: RARa:RXR (NR concentration 270 nM, RXRa partner concentration 90 nM)
# Outline: as §1
# [19] = test system: RARa homodimer (NR concentration 270 nM)
# Outline: as §1
# [20] = test system: RARb:RXRa (NR concentration 270 nM, RXRa partner concentration 90 nM)
# Outline: as §1
Sequence,PBM binding z-score [1],PBM binding z-score [2],PBM binding z-score [3],PBM binding z-score [4],PBM binding z-score [5],PBM binding z-score [6],PBM binding z-score [7],PBM binding z-score [8],PBM binding z-score [9],PBM binding z-score [10],PBM binding z-score [11],PBM binding z-score [12],PBM binding z-score [13],PBM binding z-score [14],PBM binding z-score [15],PBM binding z-score [16],PBM binding z-score [17],PBM binding z-score [18],PBM binding z-score [19],PBM binding z-score [20]
TAGCCTAGGGCAGATCGGGCCAGTATACGCTATA,-0.551,-0.549,-0.559,-0.757,-1.16,-0.359,0.168,-0.585,-0.695,-0.348,-0.53,-0.145,-0.91,-1.38,-0.781,-0.394,-0.7,0.406,-1.26,0.79
CCCGACAGGTGAGAAGGTAACTCAGCCTCGATTA,-0.0059,0.3,0.072,0.291,-0.434,0.726,0.396,0.584,-0.2,0.0512,0.828,0.811,-0.905,-0.776,0.497,-0.281,-0.233,-0.0407,0.0144,0.749
CGAACTAGGTCAGAACAGGCCAGTGAAGGATGAT,1.1,0.652,-0.282,0.231,-0.675,3.02,4.88,4.38,1.91,3.5,6.91,7.16,0.994,-0.348,1.63,0.505,-0.233,1.18,-0.387,2.97
CCTACTGGGCCACGAAAGGTCATTGACTCAGTGA,4.14,5.29,4.5,4.65,0.406,5,4.93,4.87,2.71,4.15,5.69,5.8,0.0683,-0.677,2.13,5.15,1.92,5.49,0.622,4.03
ATCTCTAGGTAAAGTTTAGTGAAAGATCGATAGA,0.0185,0.132,-0.104,0.124,0.703,0.485,0.873,1.36,0.722,1.25,2.35,1.77,1.78,1.51,0.509,0.187,0.339,-0.0938,1.15,0.584
TCAGACAGGTGATGGTAACTCAGGTACGCAGTCG,0.415,0.602,0.0587,0.648,-0.117,1.16,0.601,1.7,3.35,2.55,2.18,0.496,-0.328,-0.349,0.0712,0.333,0.496,0.242,0.298,0.566
ACTATTAATTGACTTAGGGCAACCGATACGACGC,0.0871,0.356,1.02,0.353,1.25,0.0941,1.05,0.505,0.559,0.814,0.595,0.509,0.998,1.47,1.74,0.334,1.65,0.245,2.46,0.883
